The full data set covers some 7,900 targets. This sample favours those with a hit. About 0.6% of all pairs of compound and target were hits.
Legend:
Assay in all cases: log2 fold change, soluble protein after heating vs DMSO (PISA); higher = thermal stabilisation; K562 cells, 10 uM, 30 min; active = over 0.2 and 3.5 SD of the protein, either way, in both replicates (recomputed)
saracatinib = compound: CN1CCN(CCOc2cc(OC3CCOCC3)c3c(Nc4c(Cl)ccc5c4OCO5)ncnc3c2)CC1 [saracatinib]
How it was run: (§1)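 Soluble protein was defined as the supernatant after 21,000xg for 90 min. It came from K562 cells at 2×10^6 cells/mL given 10 μM compound for 30 min, heated in aliquots for 3 min across 48°C-58°C, pooled, and extracted in PBS with 0.5% NP-40 at 4°C, and was quantified by TMTpro 16plex LC-MS/MS with equalised channel sums. Thermal stability against control samples, from duplicates, is reported as log2 fold change.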

sotrastaurin = compound: CN1CCN(c2nc(C3=C(c4c[nH]c5ccccc45)C(=O)NC3=O)c3ccccc3n2)CC1 [sotrastaurin]
How it was run: as §1

alvocidib = compound: CN1CC[C@H](c2c(O)cc(O)c3c(=O)cc(-c4ccccc4Cl)oc23)[C@H](O)C1 [alvocidib]
How it was run: as §1

Tubastatin A = compound: CN1CCc2c(c3ccccc3n2Cc2ccc(C(=O)NO)cc2)C1 [Tubastatin A]
How it was run: as §1

[1] = compound: CNC(=O)C1=CC=CC=C1NC2=NC(=NC=C2Cl)NC3=C(C=C(C=C3)N4CCOCC4)OC
How it was run: as §1

defactinib = compound: CNC(=O)c1ccc(Nc2ncc(C(F)(F)F)c(NCc3nccnc3N(C)S(C)(=O)=O)n2)cc1 [defactinib]
How it was run: as §1

rucaparib = compound: CNCc1ccc(-c2[nH]c3cc(F)cc4c3c2CCNC4=O)cc1 [rucaparib]
How it was run: as §1

[2] = compound: CNc1nc(-c2ccc3c(N)n[nH]c3c2)cc(N2C[C@@H](C(=O)NC3CCCCC3)CC[C@H]2C)n1
How it was run: as §1

encorafenib = compound: COC(=O)N[C@@H](C)CNc1nccc(-c2cn(C(C)C)nc2-c2cc(Cl)cc(NS(C)(=O)=O)c2F)n1 [encorafenib]
How it was run: as §1

[3] = compound: COC(=O)[C@H](CCSC)NC(=O)C1=C(C=C(C=C1)NC[C@H](CS)N)C2=CC=CC=C2
How it was run: as §1

[4] = compound: COC1=CC=C(C=C1)CN2C=CC3=C2C=C(C=C3)C(=O)NO
How it was run: as §1

filanesib = compound: CON(C)C(=O)N1N=C(c2cc(F)ccc2F)S[C@@]1(CCCN)c1ccccc1 [filanesib]
How it was run: as §1

zotarolimus = compound: CO[C@H]1C[C@@H]2CC[C@@H](C)[C@@](O)(O2)C(=O)C(=O)N2CCCC[C@H]2C(=O)O[C@H]([C@H](C)C[C@@H]2CC[C@H](n3cnnn3)[C@H](OC)C2)CC(=O)[C@H](C)/C=C(\C)[C@@H](O)[C@@H](OC)C(=O)[C@H](C)C[C@H](C)/C=C/C=C/C=C/1C [zotarolimus]
How it was run: as §1

idasanutlin = compound: COc1cc(C(=O)O)ccc1NC(=O)[C@@H]1N[C@@H](CC(C)(C)C)[C@](C#N)(c2ccc(Cl)cc2F)[C@H]1c1cccc(Cl)c1F [idasanutlin]
How it was run: as §1

alisertib = compound: COc1cc(Nc2ncc3c(n2)-c2ccc(Cl)cc2C(c2c(F)cccc2OC)=NC3)ccc1C(=O)O [alisertib]
How it was run: as §1

[5] = compound: COc1cc2nc(-c3cc(F)ccc3O)nc(N[C@@H]3CNC[C@H]3C(C)(C)O)c2cc1OC
How it was run: as §1

gefitinib = compound: COc1cc2ncnc(Nc3ccc(F)c(Cl)c3)c2cc1OCCCN1CCOCC1 [gefitinib]
How it was run: as §1

[6] = compound: COc1cccc2cc(-c3nc([C@H]4CC[C@H](C(=O)O)CC4)n4ncnc(N)c34)[nH]c12
How it was run: as §1

lapatinib = compound: CS(=O)(=O)CCNCc1ccc(-c2ccc3ncnc(Nc4ccc(OCc5cccc(F)c5)c(Cl)c4)c3c2)o1 [lapatinib]
How it was run: as §1

pictilisib = compound: CS(=O)(=O)N1CCN(Cc2cc3nc(-c4cccc5[nH]ncc45)nc(N4CCOCC4)c3s2)CC1 [pictilisib]
How it was run: as §1

Measured: log2 fold change

TMEM263 (UniProt Q8WUH6)
inactive: saracatinib 0.027 | sotrastaurin -0.046 | alvocidib 0.025 | Tubastatin A -0.049 | [1] -0.161 | defactinib 0.007 | rucaparib -0.031 | [2] -0.057 | encorafenib 0.015 | [3] -0.015 | [4] -0.096 | zotarolimus -0.038 | idasanutlin -0.09 | alisertib -0.043 | gefitinib -0.042 | [6] 0.065 | lapatinib -0.045 | pictilisib -0.208
active: filanesib -0.654 | [5] -0.789

VPS50 (UniProt Q96JG6)
Chain of UniProt Q96JG6 (Q96JG6 whole entry, looked up): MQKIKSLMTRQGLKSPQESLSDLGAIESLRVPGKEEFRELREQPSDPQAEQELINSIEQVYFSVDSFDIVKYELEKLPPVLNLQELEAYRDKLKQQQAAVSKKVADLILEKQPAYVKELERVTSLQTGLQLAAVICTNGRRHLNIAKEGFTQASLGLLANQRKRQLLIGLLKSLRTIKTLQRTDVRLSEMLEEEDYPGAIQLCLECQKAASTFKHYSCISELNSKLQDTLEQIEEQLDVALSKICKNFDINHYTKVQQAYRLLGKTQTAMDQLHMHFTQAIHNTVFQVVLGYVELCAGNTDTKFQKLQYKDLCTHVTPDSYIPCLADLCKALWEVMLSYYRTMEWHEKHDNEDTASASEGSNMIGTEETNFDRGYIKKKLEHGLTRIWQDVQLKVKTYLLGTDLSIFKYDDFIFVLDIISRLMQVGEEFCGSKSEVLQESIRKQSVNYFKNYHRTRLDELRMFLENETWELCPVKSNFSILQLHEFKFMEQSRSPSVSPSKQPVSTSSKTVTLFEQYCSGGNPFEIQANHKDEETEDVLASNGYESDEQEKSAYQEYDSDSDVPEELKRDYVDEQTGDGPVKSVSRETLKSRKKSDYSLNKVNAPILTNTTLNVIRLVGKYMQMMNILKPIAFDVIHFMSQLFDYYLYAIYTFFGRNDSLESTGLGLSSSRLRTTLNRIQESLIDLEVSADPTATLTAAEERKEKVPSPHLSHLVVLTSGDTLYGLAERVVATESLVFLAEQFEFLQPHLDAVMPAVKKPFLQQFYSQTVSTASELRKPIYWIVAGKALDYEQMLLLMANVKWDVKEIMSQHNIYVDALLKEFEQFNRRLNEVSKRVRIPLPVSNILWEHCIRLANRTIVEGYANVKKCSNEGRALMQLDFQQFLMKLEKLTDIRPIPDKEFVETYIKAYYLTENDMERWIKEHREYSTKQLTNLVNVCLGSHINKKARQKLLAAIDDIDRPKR
inactive: saracatinib -0.108 | sotrastaurin -0.089 | alvocidib -0.07 | Tubastatin A 0.036 | [1] 0.04 | defactinib -0.11 | rucaparib 0.033 | [2] -0.012 | encorafenib 0.1 | [3] -0.022 | [4] 0.023 | filanesib -0.021 | zotarolimus 0.028 | idasanutlin -0.157 | alisertib 0.019 | [5] 0.012 | gefitinib 0.007 | [6] -0.027 | lapatinib -0.006 | pictilisib -0.003

WARS2 (UniProt Q9UGM6)
Chain of UniProt Q9UGM6 (Q9UGM6 whole entry, looked up): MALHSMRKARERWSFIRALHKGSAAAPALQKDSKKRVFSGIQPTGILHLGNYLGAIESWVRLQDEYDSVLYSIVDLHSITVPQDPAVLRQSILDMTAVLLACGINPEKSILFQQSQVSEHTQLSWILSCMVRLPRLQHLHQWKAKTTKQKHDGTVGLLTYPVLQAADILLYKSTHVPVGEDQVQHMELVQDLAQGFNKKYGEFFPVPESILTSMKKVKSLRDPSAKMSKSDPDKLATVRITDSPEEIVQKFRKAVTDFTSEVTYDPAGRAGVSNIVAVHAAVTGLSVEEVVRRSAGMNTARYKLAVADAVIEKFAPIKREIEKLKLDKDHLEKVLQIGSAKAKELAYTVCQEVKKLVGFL
inactive: saracatinib -0.037 | sotrastaurin 0.014 | alvocidib -0.08 | Tubastatin A -0.04 | [1] 0.018 | defactinib -0.065 | rucaparib 0.04 | [2] 0.006 | encorafenib -0.011 | [3] -0.057 | [4] -0.072 | filanesib -0.089 | zotarolimus -0.034 | idasanutlin 0.014 | alisertib -0.025 | [5] 0.062 | gefitinib -0.035 | [6] 0 | lapatinib -0.127 | pictilisib 0.037

TUBAL3 (UniProt A6NHL2)
Chain of UniProt A6NHL2 (A6NHL2 whole entry, looked up): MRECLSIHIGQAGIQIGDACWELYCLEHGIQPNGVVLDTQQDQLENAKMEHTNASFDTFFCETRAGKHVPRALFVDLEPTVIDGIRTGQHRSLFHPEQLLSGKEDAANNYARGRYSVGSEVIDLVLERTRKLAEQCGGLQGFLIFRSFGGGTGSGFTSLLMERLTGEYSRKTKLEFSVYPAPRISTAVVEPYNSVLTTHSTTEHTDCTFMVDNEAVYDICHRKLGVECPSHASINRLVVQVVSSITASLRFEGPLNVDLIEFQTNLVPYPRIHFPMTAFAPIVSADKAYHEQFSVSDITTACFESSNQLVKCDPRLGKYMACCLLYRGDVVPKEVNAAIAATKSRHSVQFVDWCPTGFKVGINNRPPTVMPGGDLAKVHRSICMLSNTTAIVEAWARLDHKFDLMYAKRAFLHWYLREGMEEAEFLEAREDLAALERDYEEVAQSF
inactive: saracatinib -0.074 | sotrastaurin -0.054 | alvocidib 0.058 | Tubastatin A -0.003 | [1] -0.125 | defactinib -0.069 | [2] 0.067 | encorafenib 0.187 | [3] -0.057 | [4] -0.037 | filanesib -0.058 | zotarolimus -0.064 | idasanutlin -0.218 | alisertib 0.048 | [5] 0 | gefitinib -0.059 | [6] 0.015 | lapatinib 0.075 | pictilisib 0.052
active: rucaparib -0.51

VPS39 (UniProt Q96JC1)
Chain of UniProt Q96JC1 (Q96JC1 whole entry, looked up): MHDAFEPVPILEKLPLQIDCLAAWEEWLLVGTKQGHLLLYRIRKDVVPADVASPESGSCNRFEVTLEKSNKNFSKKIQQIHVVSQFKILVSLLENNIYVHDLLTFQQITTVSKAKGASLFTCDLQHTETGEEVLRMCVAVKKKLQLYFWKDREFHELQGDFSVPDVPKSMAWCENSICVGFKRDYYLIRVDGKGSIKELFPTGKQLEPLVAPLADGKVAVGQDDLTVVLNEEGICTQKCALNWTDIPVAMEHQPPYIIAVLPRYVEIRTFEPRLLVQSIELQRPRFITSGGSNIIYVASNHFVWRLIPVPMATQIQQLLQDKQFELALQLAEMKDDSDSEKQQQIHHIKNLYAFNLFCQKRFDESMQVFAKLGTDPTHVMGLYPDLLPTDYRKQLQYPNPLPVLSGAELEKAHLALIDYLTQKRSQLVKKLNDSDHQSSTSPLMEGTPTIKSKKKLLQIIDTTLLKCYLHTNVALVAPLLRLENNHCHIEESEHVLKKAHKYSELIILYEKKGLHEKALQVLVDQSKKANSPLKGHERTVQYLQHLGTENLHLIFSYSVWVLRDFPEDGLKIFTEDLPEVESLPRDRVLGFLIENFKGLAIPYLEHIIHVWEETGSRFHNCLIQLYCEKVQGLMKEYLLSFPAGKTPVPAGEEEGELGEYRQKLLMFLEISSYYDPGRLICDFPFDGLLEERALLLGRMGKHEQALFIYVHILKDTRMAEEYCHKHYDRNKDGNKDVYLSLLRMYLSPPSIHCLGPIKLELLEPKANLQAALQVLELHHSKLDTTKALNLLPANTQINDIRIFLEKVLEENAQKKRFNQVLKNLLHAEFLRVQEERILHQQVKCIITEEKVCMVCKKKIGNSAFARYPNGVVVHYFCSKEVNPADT
inactive: saracatinib 0 | sotrastaurin -0.097 | alvocidib -0.035 | Tubastatin A 0.033 | [1] -0.015 | defactinib -0.068 | rucaparib 0.039 | [2] 0.005 | encorafenib -0.006 | [3] -0.03 | [4] -0.038 | filanesib -0.119 | zotarolimus 0.023 | idasanutlin -0.028 | alisertib -0.012 | [5] 0.021 | gefitinib 0.051 | [6] -0.059 | lapatinib -0.012 | pictilisib -0.035

XPNPEP1 isoform 3 (UniProt Q9NQW7)
Chain of UniProt Q9NQW7 (Q9NQW7 whole entry, looked up): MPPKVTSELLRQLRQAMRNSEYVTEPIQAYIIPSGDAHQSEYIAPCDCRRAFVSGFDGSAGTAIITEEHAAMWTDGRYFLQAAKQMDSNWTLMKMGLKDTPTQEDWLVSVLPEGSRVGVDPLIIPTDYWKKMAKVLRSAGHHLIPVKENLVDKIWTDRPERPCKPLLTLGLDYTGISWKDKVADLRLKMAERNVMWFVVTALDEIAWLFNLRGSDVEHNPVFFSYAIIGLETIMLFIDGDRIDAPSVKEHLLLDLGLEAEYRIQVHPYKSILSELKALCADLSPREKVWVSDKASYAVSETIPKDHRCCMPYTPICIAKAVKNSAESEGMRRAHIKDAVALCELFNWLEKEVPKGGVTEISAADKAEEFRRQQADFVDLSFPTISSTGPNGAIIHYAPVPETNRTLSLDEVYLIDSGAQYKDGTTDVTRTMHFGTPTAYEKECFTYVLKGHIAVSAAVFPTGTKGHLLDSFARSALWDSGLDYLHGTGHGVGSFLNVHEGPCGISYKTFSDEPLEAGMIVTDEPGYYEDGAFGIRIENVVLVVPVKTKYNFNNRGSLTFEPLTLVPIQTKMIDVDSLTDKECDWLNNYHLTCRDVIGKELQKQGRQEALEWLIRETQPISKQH
inactive: saracatinib 0.002 | sotrastaurin -0.005 | alvocidib -0.076 | Tubastatin A -0.125 | [1] -0.027 | defactinib -0.07 | rucaparib -0.033 | [2] -0.012 | encorafenib -0.008 | [4] 0.006 | filanesib -0.121 | zotarolimus 0.026 | idasanutlin -0.023 | alisertib 0.028 | [5] -0.009 | gefitinib 0.004 | [6] 0.038 | lapatinib 0.01 | pictilisib 0.068
active: [3] 0.352

TRAPPC6B (UniProt Q86SZ2)
Chain of UniProt Q86SZ2 (Q86SZ2 whole entry, looked up): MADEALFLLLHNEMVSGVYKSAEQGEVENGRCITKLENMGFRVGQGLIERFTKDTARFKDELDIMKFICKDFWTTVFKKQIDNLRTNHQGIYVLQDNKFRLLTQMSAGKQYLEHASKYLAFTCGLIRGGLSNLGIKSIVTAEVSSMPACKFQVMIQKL
inactive: saracatinib 0.035 | sotrastaurin -0.068 | alvocidib -0.055 | Tubastatin A 0.031 | [1] -0.034 | defactinib -0.046 | rucaparib 0.012 | [2] 0.008 | encorafenib -0.02 | [3] 0.022 | [4] 0.055 | filanesib -0.023 | zotarolimus 0.012 | idasanutlin -0.023 | alisertib -0.009 | [5] -0.003 | gefitinib 0.042 | [6] 0.028 | lapatinib 0.019 | pictilisib 0.02

VPS33A (UniProt Q96AX1)
Chain of UniProt Q96AX1 (Q96AX1 whole entry, looked up): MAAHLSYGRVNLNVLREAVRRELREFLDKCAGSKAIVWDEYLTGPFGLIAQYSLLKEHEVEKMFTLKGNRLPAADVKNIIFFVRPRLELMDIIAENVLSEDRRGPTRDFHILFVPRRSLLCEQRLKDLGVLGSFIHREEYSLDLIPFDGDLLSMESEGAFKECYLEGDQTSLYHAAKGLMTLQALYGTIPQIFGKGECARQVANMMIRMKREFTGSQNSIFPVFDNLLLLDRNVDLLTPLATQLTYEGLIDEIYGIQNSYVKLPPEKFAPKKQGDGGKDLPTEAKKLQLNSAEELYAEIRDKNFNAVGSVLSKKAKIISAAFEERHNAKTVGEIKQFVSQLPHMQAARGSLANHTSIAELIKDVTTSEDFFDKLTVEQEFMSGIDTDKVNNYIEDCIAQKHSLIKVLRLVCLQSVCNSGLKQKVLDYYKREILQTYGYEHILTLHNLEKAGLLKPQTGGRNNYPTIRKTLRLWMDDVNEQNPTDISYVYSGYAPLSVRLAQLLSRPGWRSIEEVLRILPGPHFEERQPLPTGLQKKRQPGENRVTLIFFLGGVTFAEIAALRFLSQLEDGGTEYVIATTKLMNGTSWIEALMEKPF
inactive: saracatinib -0.036 | sotrastaurin -0.174 | alvocidib -0.071 | Tubastatin A 0.033 | [1] -0.043 | defactinib -0.06 | rucaparib 0.045 | [2] -0.013 | encorafenib -0.003 | [3] -0.025 | [4] 0.018 | filanesib -0.096 | zotarolimus 0.033 | idasanutlin -0.039 | alisertib -0.037 | [5] 0.014 | gefitinib -0.033 | [6] -0.039 | lapatinib 0.015 | pictilisib -0.083
